Pf growth 48h = inhibits P. falciparum growth in the first generation, 48 h | Potency, µM (series often up to 28.7 µM), usual class: inhibitors | P. falciparum luciferase growth in erythrocytes, 48 h | 310,000 tested, 5.9% active
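Luminescence readout; reporter = integrated firefly luciferase in P. falciparum. RBC culture at 2% hematocrit, 0.1% parasitemia final, 37 C/5% CO2; decreased signal taken as growth inhibition.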
AmpC detergent = AmpC beta-lactamase inhibition with detergent present; P00811; AmpC hydrolysis of nitrocefin, absorbance 480 nm, 0.01% Triton; Potency, µM (top dose mostly 114 µM), hits mostly inhibitors; 370,000 tested, 0.041% active; AID 485294; further: nearly all actives have a fitted effect of over 25% in size
Target sequence (P00811 whole entry, looked up): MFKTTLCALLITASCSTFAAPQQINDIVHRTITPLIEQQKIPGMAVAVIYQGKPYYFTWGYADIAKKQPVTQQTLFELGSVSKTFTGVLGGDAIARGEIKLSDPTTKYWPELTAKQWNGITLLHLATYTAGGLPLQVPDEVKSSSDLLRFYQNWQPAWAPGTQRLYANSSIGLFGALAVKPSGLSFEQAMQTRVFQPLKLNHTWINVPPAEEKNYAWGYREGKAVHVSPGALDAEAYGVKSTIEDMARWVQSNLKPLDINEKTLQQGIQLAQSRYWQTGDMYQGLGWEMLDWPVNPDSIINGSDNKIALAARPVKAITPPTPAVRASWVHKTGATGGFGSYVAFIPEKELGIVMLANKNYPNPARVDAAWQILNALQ
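20 mM phosphate pH 7.0 + 0.01% (detergent screen) or 0.0001% Triton X-100; 5.3 nM AmpC reagent; cpd preinc 15 min RT; nitrocefin (800 uM stock) to start; A480 q20 s × 4 min; Activity was normalised to no-enzyme and no-compound control wells.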
AmpC inh no detg = inhibitors of E. coli AmpC beta-lactamase without detergent; Potency, µM (titrated, usually from 57.1 µM), usual class: inhibitors; P00811; 330,000 tested, 0.52% active; AmpC nitrocefin hydrolysis, absorbance 480 nm, 0.0001% Triton; AID 485341; further: nearly all actives have a fitted effect of over 20% in size
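AmpC (5.3 nM in the dispensed reagent) in 20 mM phosphate pH 7.0 with 0.01% (detergent screen) or 0.0001% Triton X-100 was preincubated with compounds for 15 min at room temperature. Nitrocefin was then added from an 800 uM solution, and hydrolysis was followed at 480 nm.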
SARS PLP yeast = SARS-CoV PLP inhibition in yeast; S. cerevisiae expressing SARS-CoV PLpro, growth rescue; Potency, µM (highest dose often 32.9 µM), hits mostly activators; 330,000 tested, 0.19% active; calls by dose curve; further: nearly all actives have a fitted effect of over 55% in size
Sm TGR block = inhibitors of Schistosoma mansoni thioredoxin glutathione reductase | 360,000 tested, 3% active | purified TGR, DTNB reduction, TNB absorbance 405 nm | Q962Y6 | Potency, µM (series often up to 114 µM), most hits filed as inhibitors; further: nearly all actives have a fitted effect of over 60% in size
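Kinetic colorimetric format: TGR-catalysed, NADPH-driven DTNB reduction monitored via TNB absorbance. Enzyme dispensed at 20 nM; compound exposure 15 min at room temperature before reaction start.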
Pf growth 96h = P. falciparum growth inhibition at 96 hour, primary screen for plastid delayed-death inhibitors. AID 504834. P. falciparum luciferase reporter growth, 96 h. Potency, µM (highest dose often 28.7 µM), actives largely listed as inhibitors. 320,000 tested, 6.9% active
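Erythrocytes infected with luciferase-expressing P. falciparum were dispensed at 2% hematocrit and 0.05% parasitemia (final), then incubated with compounds 96 hours at 37 C in 5% CO2. Luminescence after detection reagent addition reported growth.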
Each line names hits and unclear results; the compound was inactive in the other large screens; ! = not confirmed by another sample. Sampled rows, rich in hits. Any-hit rate of the full collection: about 12%. Unless noted, the call rests on the fitted dose curve; in most records, active means well fitted curve in the direction sought with a large enough effect; inconclusive means small, poorly fitted or top-dose-only effect, or another doubt; inactive means no such curve, though single readings can be large; an effect the other way counts as inactive or inconclusive.

CC(C)NC(=S)N/N=C1\CCCCC1C1CCCCC1 (configuration not stated)	Pf growth 96h 3.3µM (no result: Pf growth 48h)
CCCn1c(=O)c2sccc2n2c(CCCC(=O)N3CCN(c4ccc(OC)cc4)CC3)nnc12	none (no result: Pf growth 48h, AmpC inh no detg, SARS PLP yeast, Pf growth 96h)
O=[N+]([O-])c1cccc(-c2ccc(/C=N/Nc3nc(N4CCCCC4)nc(N4CCCCC4)n3)o2)c1	Pf growth 48h 2.3µM
COc1ccc(C(=O)NCC(=O)NC2=NCCS2)cc1	AmpC detergent inconclusive, AmpC inh no detg 35µM
CC12CCC(C(=O)N(CC(O)CN3CCN(Cc4ccccc4)CC3)C1=O)C2(C)C (configuration not stated)	none
O=C(NCCN1CCN(C(=O)c2ccc(F)cc2)CC1)c1ccc(F)cc1	AmpC detergent inconclusive, Pf growth 96h 11.7µM
Cc1cc(/C=C2\C(=O)NC(=O)N(c3ccc(Br)cc3)C2=O)c(C)n1-c1cc(C(=O)O)cc(C(=O)O)c1	Sm TGR block 8.9µM
Cn1c(=O)c2c(nc(CN3CCN(C(=O)c4ccco4)CC3)n2Cc2ccc(Cl)cc2)n(C)c1=O	Pf growth 48h 7.4µM, Sm TGR block inconclusive
COc1cccc(-c2nc(CS(=O)(=O)CC(=O)NC3CCCC3)c(C)o2)c1	Sm TGR block 45µM
Cc1oc(/N=C/c2ccc(O)cc2O)c(C#N)c1C	Sm TGR block 50µM
O=C(CN1C(=O)COc2ccccc21)N1CCC2(CC1)OCCO2	AmpC detergent inconclusive
COc1ccc(Nc2cc(C)c3ccc(O)cc3n2)cc1	Pf growth 48h 0.37µM, Pf growth 96h inconclusive
CCCC(=O)Nc1nnc(SCC(=O)N2C(C)CCCC2C)s1 (configuration not stated)	Pf growth 48h inconclusive, Pf growth 96h inconclusive
Cc1cccc(NC(=O)COc2ccccc2C(=O)NC(C)c2ccccc2)c1 (configuration not stated)	Sm TGR block inconclusive, Pf growth 96h 9.28µM
CCCCC[C@]12Cc3cc(OC)c(OC)cc3C(O1)c1c(cc(C)n(-c3ccccc3)c1=O)O2	Pf growth 48h inconclusive, Sm TGR block inconclusive
CCCn1c(=O)c(C(=O)NCc2ccccc2)c(O)c2ccccc21	AmpC detergent inconclusive
COc1ccc(NC(=O)CSc2nc3ccccc3nc2N2CCCC2)c(OC)c1	Pf growth 48h inconclusive, AmpC detergent inconclusive
CC(C)Oc1ccc(C(=O)Nc2ccc([N+](=O)[O-])cc2)cc1	none
O=C1CSC(=S)N1c1cccnc1	Pf growth 96h 13.1µM (no result: Pf growth 48h)
CC1(C(=O)NCc2ccccn2)C=CCN1C(=O)c1ccccc1 (configuration not stated)	none
CCOCCCn1c(C)nc2c(c1=O)c1nc3ccccc3nc1n2-c1ccc2c(c1)OCCO2	Pf growth 48h 5.22µM, Pf growth 96h inconclusive
COc1ccc(CCn2c(N)c(C(=O)NCc3ccco3)c3nc4ccccc4nc32)cc1OC	Pf growth 48h 5.22µM, Sm TGR block 15.8µM
CCOC(=O)c1c(O)c(O)c(C(=O)OCC)n1-c1ccccc1	Sm TGR block 39.8µM
Cc1ccc(CCNCc2c(C(=O)O)c(C)n(-c3ccccc3)c2C)cc1	Sm TGR block inconclusive, Pf growth 96h inconclusive
CCOC(=O)C1=C(C)N=C2SC(C)C(=O)N2C1c1ccc(OC(C)=O)c(OC)c1 (configuration not stated)	Pf growth 48h inconclusive, Sm TGR block 50.1µM
COc1ccc(-c2noc(N3CCN(c4ccc(C)cc4)C(C)C3)n2)cc1OC (configuration not stated)	none (no result: Pf growth 48h, AmpC inh no detg, SARS PLP yeast, Pf growth 96h)
Cc1cc(-c2c(C)[nH]n(-c3ccccc3)c2=O)n(-c2ccccc2)n1	none
Clc1ccc(-c2nnc(N3CCCC3)nn2)cc1	Pf growth 48h 0.37µM, AmpC detergent inconclusive, Pf growth 96h 0.586µM
Cc1cc(C)c2c(-n3cccc3)c(C(=O)NCCCN3CCCCC3C)sc2n1 (configuration not stated)	none (no result: Pf growth 48h, AmpC inh no detg, SARS PLP yeast, Pf growth 96h)
O=C1CN(C(=O)CSc2nnc(C3CC3)n2-c2ccccc2)c2ccccc2N1	none
CCC(=O)Nc1ccc2c(c1)nc(CCNC(=O)c1ccco1)n2C	none
CCCn1cnc2c1c(=O)n(CCCCC(C)=O)c(=O)n2C	Pf growth 48h 12µM (no result: AmpC detergent, AmpC inh no detg, SARS PLP yeast, Sm TGR block)
COc1ccc(-c2nc(CS(=O)CC(=O)NCCC3=CCCCC3)c(C)o2)cc1 (configuration not stated)	Sm TGR block 40µM, Pf growth 96h inconclusive (no result: Pf growth 48h)
Cc1ccc(-n2nc3c(=O)n(CCCC(=O)NC(C)c4ccccc4)nc(C)c3c2C)cc1 (configuration not stated)	none (no result: Pf growth 48h, AmpC inh no detg, SARS PLP yeast, Pf growth 96h)
Cc1cccc(N(C)S(=O)(=O)c2cc(-c3cnc(C4CC4)o3)ccc2C)c1	AmpC detergent inconclusive (no result: Pf growth 48h, AmpC inh no detg, SARS PLP yeast, Pf growth 96h)
COc1ccc(S(=O)(=O)N2CCOC23CCN(S(=O)(=O)c2ccc(C)cc2)CC3)cc1	Pf growth 48h 15µM, Pf growth 96h inconclusive
CCNc1ccc(S(=O)(=O)N(C)C)cc1NCC(=O)Nc1ccccc1Cl	none
NCc1ccc(S(N)(=O)=O)cc1	Pf growth 48h inconclusive, Sm TGR block inconclusive, Pf growth 96h 3.6µM!
O=c1[nH]c2ccccc2n1Cc1ccc(Cl)cc1	none (no result: Pf growth 96h)
CCOc1ccc(-n2c(-c3ccc(Br)cc3)c[n+]3c2CCCCC3)cc1	Pf growth 48h 5.2µM, Pf growth 96h inconclusive
COc1cccc(-c2nc(CS(=O)(=O)CC(=O)NC3CCC(C)CC3)c(C)o2)c1 (configuration not stated)	AmpC detergent inconclusive, Pf growth 96h inconclusive
COc1cc2c(cc1OC)C1O[C@](CCCCN3C(=O)c4ccccc4C3=O)(C2)Oc2cc(C)n(Cc3ccccc3)c(=O)c21	Pf growth 48h inconclusive, Sm TGR block inconclusive, Pf growth 96h 2.4µM
Cn1c(N2CCCCC2)nc2c1c(=O)n(Cc1cccc(Br)c1)c(=O)n2C	none (no result: Pf growth 96h)
CC(Oc1ccccc1)C(=O)NNC(=O)c1ccccn1 (configuration not stated)	Pf growth 48h 9.28µM, Pf growth 96h inconclusive
CC(NCc1ccc(Cl)c(Cl)c1)C(O)c1ccccc1 (configuration not stated)	Pf growth 48h inconclusive (no result: Pf growth 96h)
O=C(O)CC12CC3CC(C1)CC(n1ncc(NCc4ccccc4Cl)c(Cl)c1=O)(C3)C2	Pf growth 48h inconclusive
CC(=O)N1CCc2cc(S(=O)(=O)NC(Cc3ccccc3)C(=O)O)ccc21 (configuration not stated)	Pf growth 96h 16.5µM
COc1ccc(-c2nc3ccc(C(=O)NCC(OC)OC)cc3nc2-c2ccc(OC)c(OC)c2)cc1OC	Pf growth 48h 4.1µM
